Sampled rows, rich in hits. Any-hit rate of the full collection: about 3.7%.
Bead autofluor: compound fluorescence in toxin protease inhibitor counterscreen; compound autofluorescence counterscreen, microsphere flow cytometry; stronger effect = higher value; 3.1% of 360,000 active; AID 624483; fluorescence intensity (concentration not given with the values); in the data active means fluorescence intensity above about 16000; inconclusive means no clear call, values can overlap the other calls
Anthrax LF inh2: blocks Bacillus anthracis lethal factor protease; 0.12% of 360,000 active; AID 588501; P15917; multiplex microsphere protease cleavage assay, LF; inhibition, % at 10 µM
BoNT A protease: blocks Botulinum neurotoxin A light chain protease. multiplex microsphere protease substrate cleavage, flow cytometry. inhibition, % at 10 µM. 0.17% of 360,000 active
MazF activator: activators of E. coli MazEF toxin-antitoxin RNase | 0.32% of 350,000 active | FAM/BHQ RNA-DNA oligo cleavage fluorescence, 5 h | activation, % at 20 µM | AID 504720 | P0AE70; in the data active means activation above about 50%
Target sequence (P0AE70 whole entry, looked up): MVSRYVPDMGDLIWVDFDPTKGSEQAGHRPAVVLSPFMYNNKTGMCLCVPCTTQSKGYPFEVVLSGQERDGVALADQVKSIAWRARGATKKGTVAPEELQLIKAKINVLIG
BoNT-F LC inh: BoNT F light chain protease inhibition; Multiplex microsphere protease cleavage assay, flow cytometry; inhibition, % at 10 µM; 0.22% of 360,000 active; in the data active means inhibition above about 35%, passing the limit was not always enough; inconclusive means no clear call, values can overlap the other calls
BoNTA LC inh 1: blocks botulinum neurotoxin A light chain protease. shares compounds with BoNT-F LC inh. multiplex microsphere protease assay, flow cytometry. inhibition, % at 10 µM. 3% of 720 active. AID 602139; in the data active means inhibition above about 32%
BoNT-F LC CP1: BoNT/F light chain protease inhibition | 720 tested, under 10 active | inhibition, % at 10 µM | multiplex microsphere protease cleavage assay, flow cytometry | AID 602140 | shares compounds with BoNT-F LC inh; call rule not given here
Anthrax LF CP1: Bacillus anthracis lethal factor protease inhibition. shares compounds with BoNT-F LC inh. multiplex microsphere protease cleavage assay, LF. inhibition, % at 10 µM. 720 tested, under 10 active; call rule not given here
Hits are given with their value; – = inactive; ? = inconclusive; · = not tested or not shown. Unless noted, no stated cut-off is given here; in the data, active means inhibition above about 30%; inconclusive means no clear call, values can overlap the other calls; inactive means below that.

SMILES	Bead autofluor	Anthrax LF inh2	BoNT A protease	MazF activator	BoNT-F LC inh	BoNTA LC inh 1	BoNT-F LC CP1	Anthrax LF CP1
COc1ccc(CCNC(=O)C(C(=O)c2ccc(F)cc2)n2ccccc2=O)cc1OC (stereo not given)	–	–	–	–	–	·	·	·
Cc1ccccc1NC(=O)CN1C(=O)CSc2ccccc21	–	–	–	–	–	·	·	·
COC(=O)C(Cc1ccccc1)NC(=O)c1cccc(S(=O)(=O)N(C)C)c1 (stereo not given)	–	–	–	–	37	–	–	–
O=c1c(Cl)c2oc3ccccc3nc-2c2ccccc12	–	–	47	–	–	32	–	–
CCOC(=O)N1CCN(CCC(=O)Nc2cc(C)ccc2C)CC1	–	–	–	–	–	·	·	·
O=C(c1cccs1)c1ccc(-c2cccs2)s1	–	35	33	–	–	–	–	–
Cc1ccc(OCCn2c(C3CC(=O)N(Cc4ccccc4)C3)nc3ccccc32)cc1 (stereo not given)	–	–	–	–	–	·	·	·
O=C(O)C1Nc2c(C(F)(F)F)ccc(Cl)c2C2C=CCC12 (stereo not given)	–	40	–	–	–	–	–	–
N#Cc1ccccc1NC(=O)CN1CCN(Cc2ccccc2)CC1	–	–	–	–	46	–	–	–
CC(C)Oc1ccc(C(=O)CCN2CCOCC2)cc1	–	–	–	–	–	–	–	–
CC(C)(C)S(=O)(=O)c1cnc2c(-c3ccc(Cl)cc3)cnn2c1N	–	–	–	–	–	·	·	·
COc1ccc(NC(=O)C2CCN(S(C)(=O)=O)CC2)cc1OC	–	–	–	–	–	·	·	·
O=C(Nc1nc(-c2ccccc2)c(-c2ccccc2)s1)c1ccc(S(=O)(=O)N2CCCC2)cc1	–	–	–	–	–	–	–	–
O=C(Nc1nc(-c2ccc3c(c2)OCCO3)cs1)c1ccco1	–	–	–	·	–	·	·	·
CC(C)c1nc2sc3ccccc3c(=O)c2c(=O)n1Cc1ccccc1	–	–	?	–	?	·	·	·
CC(c1ccco1)N(C(=O)c1ccc(C(F)(F)F)cc1)c1ccccn1 (stereo not given)	–	–	–	–	–	·	·	·
COc1ccc(C(=O)COC(=O)CNC(=O)c2ccc(Cl)cc2Cl)c(OC)c1	–	–	–	–	–	·	·	·
CCC(C)[C@H](NC(=O)N1CCCCC1)C(=O)OC (stereo not given in full)	–	35	–	–	?	–	–	–
CCc1nnc(NC(=O)CN2CCN(Cc3ccccc3Cl)CC2)s1	–	42	–	–	?	–	–	–
Cc1cc(C)n(C(=O)COc2c(C)cccc2C)n1	–	–	–	–	47	–	–	–
CC(O)(CS(=O)(=O)c1ccc(Br)cc1)c1ccccc1 (stereo not given)	–	–	–	–	–	·	·	·
O=C(NCc1ccccc1)C(c1ccc(F)cc1)N(Cc1ccc2c(c1)OCO2)C(=O)Cn1nnc(-c2cccs2)n1 (stereo not given)	–	–	–	–	51	–	–	–
Cc1ccc(OCc2ccc(C(=O)Nc3nccs3)o2)cc1	·	·	·	–	·	·	·	·
Nc1cc(Cl)ccc1N1CCCCC1	–	–	–	–	–	·	·	·
Cc1ccc(CSCc2nc3ccccc3[nH]2)cc1	–	–	–	–	–	·	·	·
SMILES	Bead autofluor	Anthrax LF inh2	BoNT A protease	MazF activator	BoNT-F LC inh	BoNTA LC inh 1	BoNT-F LC CP1	Anthrax LF CP1
Cc1ccccc1OCc1nnc(SCC(=O)Nc2ccc3c(c2)OCO3)n1C	–	–	–	–	–	·	·	·
Cc1nnc(SCC(=O)Nc2ccccc2F)n1-c1ccc(F)cc1	–	–	–	–	–	·	·	·
Cc1nc(NC(=O)/C=C/c2ccccc2)sc1C(=O)Nc1ccccc1Cl	?	–	–	–	–	·	·	·
Cc1ccc(-n2c(SCC(N)=O)nnc2-c2cnccn2)cc1	–	36	–	–	?	–	–	–
O=C1CN(C(=O)C2CC2)c2ccccc2N1	–	–	–	–	37	–	–	–
CC1CCCCC1NC(=O)CCn1c(=O)oc2ccccc21 (stereo not given)	–	–	–	–	–	·	·	·
CN(C)S(=O)(=O)c1cc(C(=O)NCCCn2ccc3ccccc32)ccc1Cl	–	–	–	–	–	–	–	–
NS(=O)(=O)c1cccc(NS(=O)(=O)c2ccc(/C=C/C(=O)OCC(=O)c3ccccc3)cc2)c1	–	–	–	–	–	·	·	·
CCSc1nc2sc3c(c2c(=O)n1C1CCCCC1)CCN(C)C3	–	–	45	–	–	–	–	–
CNS(=O)(=O)c1ccc2nc(NC(=O)/C=C/c3ccco3)sc2c1	–	–	–	–	–	·	·	·
N#CCCN1C(=O)C2(OCCO2)c2ccccc21	–	–	–	–	–	·	·	·
CCOc1ccc2nc3sc(C(=O)N4CCOCC4)c(N)c3cc2c1	–	–	–	–	–	–	–	–
CC(C)c1ccc(S(=O)(=O)c2cnc(=S)[nH]c2N)cc1	–	–	–	–	37	–	–	–
Cc1ccc(OCCCNC2CCCC2)cc1	–	–	–	–	–	·	·	·
CCN(CC)c1nc2cc(OC)ccc2cc1C#N	–	–	31	–	–	–	–	–
O=C(CCN1CCOCC1)c1ccc(Cl)cc1	–	–	–	–	42	–	–	–
COC(=O)C1Cc2c([nH]c3ccccc23)C2(CCN(Cc3ccccc3)CC2)N1 (stereo not given)	–	–	–	–	41	–	–	–
Nc1nc2ccccc2n1CCOc1ccc(F)cc1	–	–	–	–	42	–	–	–
C=CCn1c(C(CC)CC)nc2ccccc21	–	–	–	–	36	–	–	–
CN1CCc2c(sc3nc(SCC(N)=O)n(-c4ccc(Cl)cc4)c(=O)c23)C1	–	–	66	–	–	–	–	–
COC(=O)C1=C(C)N(Cc2ccccc2)C(=NCCc2cccnc2)N[C@H]1c1ccc(Br)cc1	–	–	–	–	–	·	·	·
Cc1ccc(S(=O)(=O)N/N=C/c2cccc([N+](=O)[O-])c2)cc1	–	–	–	–	–	·	·	·
COC(=O)c1ccc(C(=O)OC)c(NC(=O)CN(C)Cc2ccc(Cl)c(Cl)c2)c1	–	37	–	–	65	–	–	–
Cc1cccc(CSc2ccc(S(=O)(=O)N3CCCC3)cn2)c1	–	–	–	–	–	·	·	·
O=C(CCN1CCOCC1)c1ccc(Br)cc1	–	–	–	–	40	–	–	–
CC1CCN(CCCCOc2ccccc2Br)CC1	–	–	–	–	43	–	–	–
CCCCNC(=O)c1cc(C)nc2ccccc12	–	–	–	–	–	·	·	·

Screening data from PubChem.
